The list is not random: actives were taken first. Their share in the collection is about 6.5%.
Spn MK inh: blocks S. pneumoniae mevalonate kinase; 65,000 tested, 0.48% active; purified MK, PK/LDH-coupled NADH absorbance 340 nm; inhibition, % at 10 µM;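 active = ranked among the strongest by inhibition in the single 10 µM screen, a fixed top-ranked set picked for dose follow-up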
DPM-DC inhibit: inhibitors of Streptococcus pneumoniae diphosphomevalonate decarboxylase; purified DPM-DC, PK/LDH coupled NADH fluorescence; calls only at 10 µM; 65,000 tested, 0.49% active;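 active = the 320 compounds with the highest percent inhibition in the single-dose primary screen, excluding strongly autofluorescent ones, cut at about 32% in these data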;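 also: kinetic rate of NADH fluorescence loss reporting ADP formed by the decarboxylase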
Spn PMK inh: S. pneumoniae PMK inhibition; 65,000 tested, 0.49% active; inhibition, % at 10 µM; purified PMK, PK/LDH-coupled NADH absorbance 340 nm;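 active = top-ranked compounds by inhibition in the single 10 µM screen, taking a fixed number of the strongest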;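 also: 0% = full reaction with DMSO carrier and 100% = background rate without enzyme reaction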
NADH enzymes: inhibition of NAD/NADH coupling enzymes, library profiling; coupled PK/LDH NADH assays, four targets; IC50, µM (doses to about 10 µM), without a hit: top-dose inhibition; 65,000 tested, 0.02% active; AID 774;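 active = single-dose screening hits from any of four coupled enzyme assays that gave an IC50 when retested across doses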;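 also: the DPM-DC format reads NADH fluorescence rather than 340 nm absorbance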
Fluor 339 460: intrinsic fluorescence of library compounds, ex339/em460 – biochemical, MLSMR library, data from DPM-DC assay, artefact control, profiling panel; compound autofluorescence, ex339/em460 nm, NADH buffer; stronger effect = higher value; 1 = no-compound wells, NADH background; fluorescence fold increase at 10 µM; 65,000 tested, 5.5% active; AID 709;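 active = at 10 µM, mean starting fluorescence two-fold or more over control wells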;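 also: signal is the first read of a kinetic run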
A340 absorber: absorbance at 340 nm. fold change at 10 µM. 65,000 tested, under 10 active. AID 708. compound absorbance at 340 nm, fold over control;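 active = at 10 µM dose, initial 340 nm absorbance at least 2 fold that of control wells; inactive = change under 2 fold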;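 also: initial absorbance extrapolated from kinetic A340 decline of NADH oxidation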
An asterisk follows results filed as active; i = inactive; . = not tested or not shown; + = active, no number.

SMILES	Spn MK inh	DPM-DC inhibit	Spn PMK inh	NADH enzymes	Fluor 339 460	A340 absorber
N=c1c(C(=O)NCc2ccco2)cc2c(=O)n3ccccc3nc2n1CCc1ccccc1	10	.	0	5%	2.2*	1
CN1CCN(CCCNC(=O)c2ccc3c(c2)N(Cc2ccccc2)CCS3)CC1	0	.	16	8%	2.1*	1.1
COc1cc(OC)cc(-c2nc(-c3cc4cc(C)ccc4nc3OC)no2)c1	4	i	10	7%	2.6*	1.1
CC(NC(=O)OC1CCCCC1)N1C(=O)C2C3C=CC(C3)C2C1=O (centres undefined)	6	i	9	5%	1.1	0.98
Cc1oc(C(=O)O)cc1COc1ccc2c(C)cc(=O)oc2c1	1	i	1	5%	2.1*	1.1
NC(=O)c1oc2ccccc2c1NC(=O)c1ccco1	3	i	0	1%	1.1	1.1
Cc1cc(NCc2ccco2)nc2cc(O)ccc12	3	.	0	2%	2.1*	1.1
CC(C)c1ccc2oc(-c3ccc(N)cc3)nc2c1	14	.	4	9%	2.1*	1.2
CCOCCCn1cnc2c(c1=O)c1nc3ccccc3nc1n2-c1ccccc1	8	i	13	11%	3*	1.1
O=C(NCCCn1ccnc1)C1c2ccccc2Oc2ccccc21	9	i	9	7%	1.2	1
COc1ccccc1NC(=O)CCC(=O)Nc1nnc(C(F)(F)F)s1	5	i	0	2%	1.1	0.98
CCOc1ccccc1NC(=O)CCC(=O)Nc1ccc2nc(N3CCN(C)CC3)cc(C)c2c1	0	i	14	6%	3.8*	1.1
Cc1cc(C)n(-c2ccc(C(=O)Nc3nc4ccccc4s3)cc2)n1	6	i	13	10%	3.3*	1
O=C(Cn1cc(C(F)(F)F)ccc1=O)N1CCN(S(=O)(=O)c2ccccc2)CC1	0	i	27*	9%	1.1	0.99
CC(C)COC(=O)Cn1cnc2ccc(Br)cc2c1=O	8	i	12	11%	1.1	1
Cc1cc2c(cc1C)NC(CC(=O)NCc1ccccc1)C(=O)N2 (centres undefined)	0	.	0	0%	2.1*	1.2
CCN(CC)CCCNC(=O)c1cn(CCOC)c(=O)c2c1c1ccccc1n2C	6	.	10	8%	4.4*	1
CCCCn1c(NC(=O)c2ccc(F)cc2)c(C#N)c2nc3ccccc3nc21	15	.	7	11%	5*	1
COc1ccccc1NS(=O)(=O)c1cccc2cccnc12	51*	i	5	26%	1.1	1.1
CCN(Cc1cc2cc(OC)ccc2[nH]c1=O)C(=O)c1ccncc1	3	i	9	5%	1.8	1
CCn1cc(S(=O)(=O)CC(=O)N2CCc3ccccc32)c2ccccc21	6	i	1	2%	1.1	1.1
Cn1c(-c2ccc(Br)o2)nc2ccccc21	11	i	11	7%	1.2	1.1
CC(C)C(=O)Nc1c2c(nc3ccccc13)N(C)CC2	7	.	8	8%	2.2*	1.1
CCN(CC)S(=O)(=O)c1ccc2c(c1)nc(SCc1nc3ccsc3c(=O)[nH]1)n2CC	0	i	7	2%	1.1	1.1
CCCN(CCC)CCCNC(=O)c1cc2cc3ccc(OC)cc3nc2o1	1	.	7	4%	5.1*	1.1
SMILES	Spn MK inh	DPM-DC inhibit	Spn PMK inh	NADH enzymes	Fluor 339 460	A340 absorber
Nc1c(S(=O)(=O)c2cccs2)c2nc3ccccc3nc2n1Cc1cccs1	4	.	12	8%	3.9*	1.1
CC1(C)CC(=O)C2=C(C1)N(CCN1CCOCC1)C1=C(C(=O)CC(C)(C)C1)C2c1cccc(F)c1	2	.	3	3%	4.8*	1
CCOC(=O)CSc1cc(=O)n(C)c2cc(Cl)ccc12	13	+	3	16%	0.93	1
Cc1cnc(N)c2c(=O)oc3ccccc3c12	5	.	6	6%	2.1*	1.1
CCOC(=O)c1oc2ccccc2c1NC(=O)c1ccc(S(=O)(=O)N2CCCC2)cc1	7	i	14	7%	2.5*	1
CC(=O)Nc1ccc(S(=O)(=O)N2CCC(NC(=O)c3ccco3)CC2)cc1	6	i	5	4%	1.1	1
CCN1C(=O)/C(=C2/Sc3ccc(OC)cc3N2C)SC1=Nc1ccc(C(C)=O)cc1	1	i	25*	11%	1.1	1.1
O=C(c1ccco1)N1CCN(/C(=N/S(=O)(=O)c2cccs2)c2ccccc2Cl)CC1	16	i	15	5%	1	0.97
CC(O)Cn1cnc2c1c(=O)n(C)c(=O)n2C (centres undefined)	6	i	6	2%	1	0.98
CCN1CCCC1CNC(=O)C1c2cc(OC)c(OC)cc2C(=O)N(C)C1c1cccnc1 (centres undefined)	5	i	0	2%	1.1	1.1
Cc1nn(C)c(N)c1C(O)(c1nccn1C)C(F)(F)F (centres undefined)	3	i	9	4%	1.1	0.98
CCc1cc(=O)oc2cc(OCC(=O)N(CC)CC)c(Cl)cc12	7	i	12	10%	1.5	1.1
Cc1ccnc(SCCn2c(N3CC(C)CC(C)C3)nc3c2c(=O)n(C)c(=O)n3C)n1 (centres undefined)	10	i	17	9%	1.1	1
CCn1c(SCC(=O)NC2CCCCC2)nnc1-c1cccs1	11	i	10	7%	1.1	0.98
O=C1Nc2ccc(S(=O)(=O)N3CCCCCC3)c3cccc1c23	4	.	11	8%	2.1*	1.1
CC(=O)OC(C(=O)NCc1ccco1)c1ccncc1 (centres undefined)	0	i	15	5%	1.1	1
CCC(Sc1nc(=O)cc(N)n1-c1ccccc1)C(=O)Nc1ccc(Cl)cn1 (centres undefined)	4	i	8	4%	1.1	1
CCN1CCN(c2cc(C)c3cc(NC(=O)c4ccc5c(c4)OCO5)ccc3n2)CC1	4	i	3	3%	1.1	1.1
N#Cc1nc(-c2ccccc2F)oc1NCc1ccccc1	4	.	2	3%	2.1*	1.1
Clc1ccc(C2CC(c3cccs3)n3ncnc3N2)c(Cl)c1 (centres undefined)	4	i	0	1%	1.1	1.1
CCn1nc(NC(=O)c2cccnc2)c2cc3ccccc3nc21	0	i	0	3%	1.2	0.99
O=C(CN(C(=O)CNS(=O)(=O)c1ccccc1)C1CCCC1)NCc1ccco1	0	i	25*	8%	1	0.99
CC1CCN(C(=O)CSc2nc3ccccc3[nH]2)CC1	1	i	32*	3%	1	1.1
CC(C)C(=O)Nc1cccc(-c2nc3ccccc3o2)c1	8	i	6	6%	1.1	0.99
C=C(C)Cn1c(COc2ccccc2)nnc1SCC(=O)O	20	+	16	23%	1.4	1.1
Cc1cc(NC(=O)c2ccc3c(c2)C(=O)N(C2CCCCC2)C3=O)no1	1	i	0	4%	1.1	1
Cc1nn(-c2ccccc2)c2sc(C(=O)N3CCCCC3)cc12	6	i	0	2%	1.2	1

Source: PubChem BioAssay
